In ChEMBL document CHEMBL4513216, “Probing the Open Global Health Chemical Diversity Library for Multistage-Active Starting Points for Next-Generation Antimalarials” (ACS Infect Dis, 2020):
Hit rate of the full screen: of about 68,000 compounds, about 2,700 (4%) showed an effect of 50% or more. The full list was thinned out, with strong results kept by preference.

Test system: Plasmodium berghei
Assay: Screen against P. berghei liver stage (PbLuc), transformed with Luciferase, at 2uM
Format: functional, HepG2
Conditions: tested at 2 uM

Point of comparison: `OC(CNc1ccc(Cl)cn1)CN1CCOCC1` (configuration not stated), INHIBITION 12.58%. Against it:
- COc1ncc(C2(O)CCN(Cc3ccc(F)c(F)c3)CC2)c(OC)n1 — lower, 10.83%
- O=C(CN1CCCC(O)C1)NC(=O)NCc1cccs1 (configuration not stated) — lower, -4.29%
- CN(C)c1cc(C(=O)NCC2(c3ccc(F)cc3)CC2)ccn1 — higher, 87.73%
- Cc1cccc(C2(CNC(=O)c3ccnc(N(C)C)c3)CCOCC2)c1 — lower, -3.96%
- CN(C)c1cc(C(=O)NCC2(c3cccc(F)c3)CCOCC2)ccn1 — higher, 15.38%
- CC1CCC(O)(CN2CCN(CCNC(=O)C3CCC3)CC2)CC1 (configuration not stated) — lower, -81.41%
- CC(=O)N1CCC(C(=O)NCCN2CCC(C)CC2)CC1 — higher, 44.99%
- CC1CCN(CCCNC(=O)C2CCCCC2)CC1 — lower, 1.41%
- COCCCNC(=O)C1CCN(CC2(O)CCC(C)CC2)CC1 (configuration not stated) — higher, 54.69%
- CCCC(=O)N1CCC(C(=O)NCCN2CCC(C)CC2)CC1 — higher, 20.43%
- CCCNC(=O)C1CCN(CC2(O)CCC(C)CC2)CC1 (configuration not stated) — higher, 50.03%
- CN(Cc1ccco1)Cc1cnc2n1CCN(c1ccccn1)CC2 — lower, -18.6%
- CC1CCN(CC(O)CNc2ccccn2)CC1 (configuration not stated) — higher, 39.95%
- CC1CCN(CC(O)CNc2ccc(Cl)cn2)CC1 (configuration not stated) — higher, 58.9%
- Cc1nnc([C@@]23CCO[C@@H]2CCN(S(=O)(=O)c2cccnc2)C3)o1 — higher, 38.17%
- O=C(c1c[nH]c2ccccc2c1=O)N1CCSCC1 — higher, 40.47%
- CC(C(=O)NCCc1cccs1)N1CCC(n2ccnc2)CC1 (configuration not stated) — lower, -22.69%
- CC(C(=O)Nc1ncccn1)N1CCC(n2ccnc2)CC1 (configuration not stated) — higher, 61.56%
- CC(C(=O)Nc1ccc2ccccc2c1)N1CCC(n2ccnc2)CC1 (configuration not stated) — lower, -17.84%
- O=C(c1cc(Cl)c[nH]1)N1CCN(CCc2ccccn2)CC1 — lower, -5.61%
- COc1cc(OC)c(CNC(=O)NCC(=O)N2CCCC2)c(OC)c1 — lower, -19.51%
- OC1(Cn2ccc3ncccc32)CCN(Cc2ccccn2)CC1 — lower, 7.86%
- CCc1sc(-c2nnc(CNC(C)Cn3cc(C)cn3)o2)cc1C (configuration not stated) — lower, -11.19%
- CCc1sc(-c2nnc(CNCCn3cccn3)o2)cc1C — lower, -19.27%
- CCc1sc(-c2nnc(CNCCn3cc(C)cn3)o2)cc1C — higher, 53.03%
- CNc1nc2cn(Cc3ccc(Cl)cc3)c(=O)c-2c[nH]1 — higher, 16.38%
- CC[C@@H](Cn1ncc2ccccc2c1=O)NC(=O)c1cnccn1 — lower, -10.89%
- Cc1cc(=O)n2ncnc2n1CC(O)c1ccccc1Cl (configuration not stated) — lower, 5.36%
- Cc1cc(=O)n2ncnc2n1CC(O)c1cc(F)ccc1F (configuration not stated) — lower, 6.97%
- Cc1cc(=O)n2ncnc2n1CC(O)c1cc(Cl)ccc1Cl (configuration not stated) — higher, 50.59%
- Cc1nc(C2(O)CCCNCC2)sc1CCOc1ccc(Cl)cc1 (configuration not stated) — higher, 25.23%
- Cc1ccc(NC2CCN(C(=O)c3nccc4ccccc34)CC2)nn1 — lower, -27.5%
- Cc1[nH]c2ccc(C(=O)N3C[C@@H](O)[C@H](N4CCOCC4)C3)cc2c1C — higher, 21.97%
- COc1ccccc1C(C)CC(=O)N1CCN(S(N)(=O)=O)CC1 (configuration not stated) — higher, 50.46%
- COc1ccccc1C(C)CC(=O)N1CCCS1(=O)=O (configuration not stated) — lower, -29.82%
- COc1ccccc1C(C)CC(=O)N1CC[C@H](O)C1 (some centres not stated) — lower, -22.65%
- O=C(NC1CC1)C1CN(Cc2ccc3c(c2)OCCO3)CCN1 (configuration not stated) — higher, 54.73%
- NC(=O)COc1ccc(CN2CCNC(C(=O)NC3CC3)C2)cc1Cl (configuration not stated) — higher, 32.69%
- Cc1ccc(CN2CCNC(C(=O)NC3CC3)C2)cc1C (configuration not stated) — lower, 2.6%
- O=C(c1ccccn1)N1C[C@H]2CC[C@@H](C1)N(C(=O)CCN1CCCC1)C2 — lower, -49.63%
- Cc1cc(NCCNS(=O)(=O)c2cccc(Cl)c2)nc(C)n1 — lower, -42.54%
- CC(NCCNS(=O)(=O)c1cccc(Cl)c1)C1CCOCC1 (configuration not stated) — higher, 53.16%
- O=C(NCCNS(=O)(=O)c1cccc(Cl)c1)C1CCCO1 (configuration not stated) — lower, 1.27%
- COCC1CC2(CCN(C(=O)c3ccccc3C)CC2)CN1C(C)C (configuration not stated) — higher, 24.86%
- O=C(c1cn(CC(=O)N2CCCCC2)c2ccccc12)C1CC1 — lower, -27.61%
- O=C(c1cn(CC(=O)N2CCCCCC2)c2ccccc12)C1CC1 — lower, -45.95%
- O=C(c1cn(CC(=O)N2CCCC2)c2ccccc12)C1CC1 — higher, 54.29%
- CCOCC1CN(C(=O)c2cnoc2C)Cc2cn(C)nc21 (configuration not stated) — lower, -10.98%
- CC(=O)Nc1ccc(CN2CCCC(c3cc4ncccc4[nH]3)C2)cc1 (configuration not stated) — higher, 50.68%
- CCOc1ccc(CN2CCCC(c3cc4ncccc4[nH]3)C2)cc1 (configuration not stated) — lower, -12.12%
- Fc1ccc(CN2CCCC(c3cc4ncccc4[nH]3)C2)cc1 (configuration not stated) — lower, -6.41%
- Cc1occc1C(=O)N1CCCC2(CCN(CCN3CCCC3)C2=O)C1 (configuration not stated) — lower, -15.36%
- Cc1nn(C)c2nc(C3CC3)c(Cl)c(C(=O)O)c12 — higher, 52.23%
- Cc1noc2nc(C3CC3)c(Cl)c(C(=O)O)c12 — lower, -7.81%
- Cc1ccc(Cn2nc(C)c3c(C(=O)O)c(Cl)c(C4CC4)nc32)cc1 — higher, 26.11%
- CCc1csc(NC(=O)NCc2ccccn2)n1 — higher, 29.32%
- Cc1c(C(=O)N(C)CC(F)(F)F)nnn1-c1ccccc1Cl — lower, -20.76%
- CSC1(CNC(=O)NC(C)c2ccc(F)c(F)c2)CCOCC1 (configuration not stated) — lower, -90.61%
- CSC1(CNC(=O)NC(C)Cc2cccc(F)c2)CCOCC1 (configuration not stated) — higher, 16.49%
- CSC1(CNC(=O)NC(C)c2ccc(F)cc2)CCOCC1 (configuration not stated) — higher, 51.43%
- CCS(=O)(=O)CCN1CCN(C2CCC(C(C)C)CC2)CC1 (configuration not stated) — higher, 20.83%
- COCc1nccc(C2CCCN(Cc3ccc(SC)cc3)C2)n1 (configuration not stated) — higher, 35.63%
- CC1N(C)C(=O)COC12CCN(Cc1nccs1)CC2 (configuration not stated) — lower, -52.93%
- OCC1CCCN1c1cc(NCCc2ccccn2)ncn1 (configuration not stated) — lower, -13.49%
- CC(=O)N1CCc2[nH]cnc2C12CCN(C(=O)Cc1cccs1)CC2 — higher, 63.14%
- CC(=O)N1CCc2[nH]cnc2C12CCN(C(=O)Cc1ccccn1)CC2 — higher, 39.58%
- CN1CCc2[nH]cnc2C12CCN(C(=O)CCc1cccs1)CC2 — higher, 46.51%
- Cc1cccc(CN2C[C@@H]3CN(C(=O)[C@H]4CCCO4)C[C@@H]3C2=O)c1 — higher, 19.64%
- CCn1ncc2c1C(COC)N(C(=O)c1cccs1)CC2 (configuration not stated) — lower, -23.14%
- O=C(Nc1nnn[nH]1)c1ccc(I)c(F)c1 — higher, 15.2%
- Cc1cccc(CN2C(=O)C[C@H]3[C@@H]2CCN3Cc2nccs2)n1 — higher, 31.5%
- Cc1cccc(CN2CC[C@@H]3[C@@H]2CCN3Cc2cccs2)n1 — lower, -18.6%
- Cc1cccc(CN2C(=O)C[C@H]3[C@@H]2CCN3Cc2cccs2)n1 — higher, 63.06%
- Cc1ccc(-c2cn[nH]c2C2CCCN(c3ncccn3)C2)cc1 (configuration not stated) — lower, -16.71%
- Cc1ccc(-c2cn[nH]c2C2CCCN(c3nccc(N)n3)C2)cc1 (configuration not stated) — higher, 58%
- Cc1ccc(-c2cn[nH]c2C2CCCN(c3ccnc(C)n3)C2)cc1 (configuration not stated) — lower, -8.3%
- Cc1nc(CCNC(=O)NC(C)Cn2cccn2)cs1 (configuration not stated) — higher, 38.76%
- O=C(N[C@@H]1CN[C@H]2CCCO[C@H]21)c1cccnc1 — higher, 33.69%
- CC(=O)N1CCN(C(C)c2nnc(CC(C)C)o2)CC1 (configuration not stated) — lower, 2.02%
- CNc1ncc(CN(C)C(=O)CCc2[nH]nc3c2CCCC3)cn1 — higher, 50.57%
- CNc1ncc(CN(C)C(=O)CCc2cc3n(n2)CCCNC3)cn1 — higher, 20.76%
- CN(Cc1ccncn1)C(=O)CCc1[nH]nc2c1CCCC2 — lower, -2.31%
- Cc1ccc(CNC(=O)Cn2nc(-c3ccc(F)cc3)oc2=O)cc1F — lower, 1.6%
- COc1cccc(-c2noc(C3CCN(CC4CCCCC4)C3)n2)c1 (configuration not stated) — higher, 30.29%
- CCS(=O)(=O)N1CCC2(CC1)CN(C(=O)N(C)C)Cc1ccccc12 — lower, 6.79%
- CC(C)N1CCC(CC(=O)NCc2cc(O)ncn2)CC1 — lower, 12.17%
- CC(C)N1CCC(CC(=O)NCCc2cc(O)ncn2)CC1 — higher, 60.59%
- CCc1csc(CCNC(=O)CC2CCN(C(C)C)CC2)n1 — lower, -2.5%
- Cn1ccnc1CN1C[C@@H]2OCCN(c3ncccn3)[C@@H]2C1 — higher, 52.17%
- Cn1cncc1CN1C[C@@H]2OCCN(c3ncccn3)[C@@H]2C1 — higher, 25.02%
- CN(C)c1nccc(N2CCO[C@H]3CN(Cc4nccn4C)C[C@H]32)n1 — lower, 11.6%
- CC(C)NC(=O)N1Cc2nccn2CC(CN2CCCC2)C1 (configuration not stated) — lower, 2.5%
- CCC(C)Oc1ccc(CNCCc2c[nH]cn2)cc1Cl (configuration not stated) — lower, 12.15%
- Cc1nn(CC(=O)Nc2ccc(F)cc2)c(N)c1C#N — higher, 58.12%
- Cc1cc(NC(=O)Cn2nc(C)c(C#N)c2N)ccc1Br — higher, 55.86%
- CC(=O)c1c(C)nn(CC(=O)Nc2ccc(F)cc2)c1C — lower, -16.43%
- Cc1ccc(C)c(NC(=O)Cn2nc(C)c(C#N)c2N)c1 — lower, -15.17%
- COc1ccc(C)cc1NC(=O)Cn1nc(C)c(C#N)c1N — lower, 5.32%
- Cc1nn(CC(=O)Nc2cccc(F)c2)c(N)c1C#N — lower, -33.61%
- CCc1ccc(S(=O)(=O)N2Cc3c(CN(C)C)nn(C)c3C2)cc1 — higher, 48.09%
- NC1CCc2nc(-c3ccncc3)nc(Nc3cccc(F)c3)c2C1 (configuration not stated) — lower, -23.54%
- Cc1cccc2c1ccn2CCC(=O)Nc1c2c(nn1C)CSC2 — higher, 13.65%
- CCN(C)c1ncnc2c1CCN(Cc1ccc(OC)cc1)CC2 — lower, 7.86%
- O=C(Cc1ccccn1)N1CCCC(c2nccn2CC2CCC2)C1 (configuration not stated) — higher, 54.47%
- O=C(c1ccccn1)N1CCCC(c2nccn2CC2CCC2)C1 (configuration not stated) — higher, 14.41%
- O=C(CSCC1CC1)N1CCCC(c2nccn2Cc2ccccn2)C1 (configuration not stated) — lower, -17.83%
